# Test results reported in PubChem BioAssay (NCI).
# The panel holds about 79,000 compounds, 15% with a hit somewhere; the sample as a whole holds those more often. Values without a mark were called inactive. Active and inactive are the calls of the source. No stated cut-off is given here; in the data, active means growth inhibition above about 70%; inactive means the rest.
# What was measured:
# [1] = NCI Yeast Anticancer Drug Screen. Data for the wt1 strain (AID 149);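 further: 0% = growth of vehicle-treated wt1 cultures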; settings: S. cerevisiae wt1 strain (SPY 50644) growth inhibition, active compounds read high
# How it was run: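 The wt1 strain was treated with compounds, and growth was compared with vehicle-treated cultures to give inhibition.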
# [2] = NCI Yeast Anticancer Drug Screen. Data for the rad50EPP+ strain (AID 151);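 further: 0% = growth of vehicle-treated control cultures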; settings: S. cerevisiae rad50 mutant strain, active compounds read high
# How it was run: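 One strain with a rad50 alteration (rad50EPP+) was compound-treated, its growth then compared to that of vehicle controls.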
# [3] = NCI Yeast Anticancer Drug Screen. Data for the mgt1 strain (AID 153); settings: S. cerevisiae mgt1 mutant growth inhibition, active compounds read high
# How it was run: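 After exposure of the mgt1 yeast mutant to compound, growth was measured and reported as inhibition compared with vehicle controls.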
# [4] = NCI Yeast Anticancer Drug Screen. Data for the rad50 strain (AID 155);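 further: 0% = growth of vehicle-only cultures of the same strain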; settings: S. cerevisiae rad50 strain growth inhibition, active compounds read high
# How it was run: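 Cells are treated with compound, grown, and their growth is then scored against vehicle-only cultures of the same repair-deficient yeast strain.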
# [5] = NCI Yeast Anticancer Drug Screen. Data for the mec2-1 strain (AID 157); settings: S. cerevisiae mec2-1 strain, active compounds read high
# How it was run: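 Test agents were screened against the mec2-1 yeast strain, with defined DNA repair or cell cycle alteration. Growth was scored as inhibition against vehicle-only controls.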
# [6] = NCI Yeast Anticancer Drug Screen. Data for the rad14 strain (AID 159);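 further: 0% = growth of vehicle-treated control cultures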; settings: S. cerevisiae rad14 strain growth inhibition, active compounds read high
# How it was run: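 Readout: yeast growth inhibition, referenced to vehicle-only cultures. Strain bears a defined alteration in DNA damage repair.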
# [7] = NCI Yeast Anticancer Drug Screen. Data for the sgs1 mgt1 strain (AID 161);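 further: 0% = growth of cultures given vehicle only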; settings: S. cerevisiae sgs1 mgt1 strain, active compounds read high
# How it was run: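 Read-out: growth inhibition vs vehicle controls. Cells: mutant yeast strain deficient in DNA damage repair.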
# [8] = NCI Yeast Anticancer Drug Screen. Data for the CLN2oe strain (AID 163);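 further: 0% = growth of vehicle-only control cultures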; settings: S. cerevisiae CLN2oe strain, active compounds read high
# How it was run: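 Here, growth inhibition in a cell-cycle-altered yeast strain after compound exposure was quantified against vehicle control growth.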
# [9] = NCI Yeast Anticancer Drug Screen. Data for the cln2 rad14 strain (AID 165);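 further: 0% = growth equal to vehicle treated cultures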; settings: S. cerevisiae cln2 rad14 strain, active compounds read high
# How it was run: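 Growth of compound-exposed yeast (cln2 rad14 genotype) measured and expressed as inhibition relative to vehicle.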
# [10] = NCI Yeast Anticancer Drug Screen. Data for the bub3 strain (AID 167); settings: S. cerevisiae bub3 mutant strain, active compounds read high
# How it was run: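 Part of a panel of yeast mutants defective in DNA damage repair or cell cycle regulation. Each strain is grown with compound, and inhibition is calculated relative to solvent-treated cultures.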
# [11] = NCI Yeast Anticancer Drug Screen. Data for the wt2 strain (AID 169);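 further: 0% = growth of vehicle-treated yeast cultures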; settings: S. cerevisiae wt2 strain growth inhibition, active compounds read high
# How it was run: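 Genetically defined yeast strains from a DNA-repair/cell-cycle panel were used. Compound-exposed yeast growth was measured, and the inhibition was calculated relative to vehicle treatment.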
# [12] = NCI Yeast Anticancer Drug Screen. Data for the mlh1 strain (AID 171);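 further: 0% = growth of vehicle-treated control cultures of the same strain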; settings: S. cerevisiae mlh1 strain growth inhibition, active compounds read high
# How it was run: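 Here the genetically defined yeast mutant is grown with each compound, and the extent to which its growth falls below that of vehicle-exposed cells is reported.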
# [13] = NCI Yeast Anticancer Drug Screen. Data for the sgs1 strain (AID 173);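 further: 0% = growth of vehicle-only control cultures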; settings: S. cerevisiae sgs1 mutant, active compounds read high
# How it was run: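 Relative growth inhibition, referenced to vehicle, was determined in a yeast strain with a defined alteration affecting DNA damage repair or cell cycle control after compound exposure.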
# [14] = NCI Yeast Anticancer Drug Screen. Data for the mlh1 rad18 strain (AID 175); settings: S. cerevisiae mlh1 rad18 strain growth inhibition, active compounds read high
# How it was run: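 In this whole-cell yeast screen, a strain with altered DNA damage repair is challenged with compound, and its growth is measured against matched vehicle-treated controls.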
# [15] = NCI Yeast Anticancer Drug Screen. Data for the rad18 strain (AID 177); settings: S. cerevisiae rad18 mutant growth inhibition, active compounds read high
# How it was run: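 Screen uses a yeast strain with a defined lesion in DNA damage repair; compound effect is read as loss of growth compared to untreated vehicle cultures.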
# [16] = at 5.0 µM (retest, dose inferred, filed as 0.5)
# [17] = at 50.0 µM (retest, dose inferred, filed as 5.0)
smiles,measurement,setting,value
CC(C)OC(CCC#N)c1ccc(Cl)cc1 (stereo not drawn),growth inhibition,[1]; at 1.2 µM,-35%
same,growth inhibition,[1]; at 3.7 µM,-28%
same,growth inhibition,[1]; at 11.0 µM,-24%
same,growth inhibition,[1]; at 33.0 µM,-13%
same,growth inhibition,[1]; at 100.0 µM,4%
same,growth inhibition,[2]; at 1.2 µM,-6%
same,growth inhibition,[2]; at 3.7 µM,1%
same,growth inhibition,[2]; at 11.0 µM,2%
same,growth inhibition,[2]; at 33.0 µM,5%
same,growth inhibition,[2]; at 100.0 µM,20%
same,growth inhibition,[3]; at 1.2 µM,-46%
same,growth inhibition,[3]; at 3.7 µM,-44%
same,growth inhibition,[3]; at 11.0 µM,-41%
same,growth inhibition,[3]; at 33.0 µM,-17%
same,growth inhibition,[3]; at 100.0 µM,7%
same,growth inhibition,[4]; at 1.2 µM,-22%
same,growth inhibition,[4]; at 3.7 µM,-25%
same,growth inhibition,[4]; [16],62%
same,growth inhibition,[4]; at 11.0 µM,-26%
same,growth inhibition,[4]; at 33.0 µM,-6%
same,growth inhibition,[4]; [17],99% (active)
same,growth inhibition,[4]; at 50.0 µM,3.4%
same,growth inhibition,[4]; at 100.0 µM,24%
same,growth inhibition,[5]; at 1.2 µM,-29%
same,growth inhibition,[5]; at 3.7 µM,-28%
same,growth inhibition,[5]; [16],55%
same,growth inhibition,[5]; at 11.0 µM,-18%
same,growth inhibition,[5]; at 33.0 µM,-2%
same,growth inhibition,[5]; [17],99% (active)
same,growth inhibition,[5]; at 50.0 µM,7.95%
same,growth inhibition,[5]; at 100.0 µM,7%
same,growth inhibition,[6]; at 1.2 µM,-22%
same,growth inhibition,[6]; at 3.7 µM,-26%
same,growth inhibition,[6]; at 11.0 µM,-12%
same,growth inhibition,[6]; at 33.0 µM,-6%
same,growth inhibition,[6]; at 100.0 µM,1%
same,growth inhibition,[7]; [16],2%
same,growth inhibition,[7]; [17],-4%
same,growth inhibition,[7]; at 50.0 µM,56%
same,growth inhibition,[8]; at 1.2 µM,11%
same,growth inhibition,[8]; at 3.7 µM,-6%
same,growth inhibition,[8]; at 11.0 µM,14%
same,growth inhibition,[8]; at 33.0 µM,15%
same,growth inhibition,[8]; at 100.0 µM,11%
same,growth inhibition,[9]; [16],48%
same,growth inhibition,[9]; [17],46%
same,growth inhibition,[9]; at 50.0 µM,6.8%
same,growth inhibition,[10]; at 1.2 µM,-18%
same,growth inhibition,[10]; at 3.7 µM,-12%
same,growth inhibition,[10]; [16],44%
same,growth inhibition,[10]; at 11.0 µM,-19%
same,growth inhibition,[10]; at 33.0 µM,5%
same,growth inhibition,[10]; [17],45%
same,growth inhibition,[10]; at 50.0 µM,-1.8%
same,growth inhibition,[10]; at 100.0 µM,4%
same,growth inhibition,[11]; at 1.2 µM,-19%
same,growth inhibition,[11]; at 3.7 µM,-21%
same,growth inhibition,[11]; at 11.0 µM,-17%
same,growth inhibition,[11]; at 33.0 µM,-12%
same,growth inhibition,[11]; at 100.0 µM,12%
same,growth inhibition,[12]; at 1.2 µM,-23%
same,growth inhibition,[12]; at 3.7 µM,-15%
same,growth inhibition,[12]; at 11.0 µM,-16%
same,growth inhibition,[12]; at 33.0 µM,6%
same,growth inhibition,[12]; at 100.0 µM,11%
same,growth inhibition,[13]; at 1.2 µM,-20%
same,growth inhibition,[13]; at 3.7 µM,-11%
same,growth inhibition,[13]; at 11.0 µM,-8%
same,growth inhibition,[13]; at 33.0 µM,17%
same,growth inhibition,[13]; at 100.0 µM,40%
same,growth inhibition,[14]; [16],42%
same,growth inhibition,[14]; [17],100% (active)
same,growth inhibition,[14]; at 50.0 µM,19.9%
same,growth inhibition,[15]; at 1.2 µM,-29%
same,growth inhibition,[15]; at 3.7 µM,-32%
same,growth inhibition,[15]; at 11.0 µM,-24%
same,growth inhibition,[15]; at 33.0 µM,-16%
same,growth inhibition,[15]; at 100.0 µM,0%
